Shown are actives, neighbours in structure and some others; about 5.7% of the full set was active somewhere.
Fluor 339 460 = intrinsic fluorescence of library compounds, ex339/em460 – biochemical, MLSMR library, data from DPM-DC assay, artefact control, profiling panel. compound autofluorescence, ex339/em460 nm, NADH buffer; active compounds read high; 1 = no-compound wells, NADH background. fluorescence fold increase at 10 µM. 5.5% of 65,000 active. AID 709, 2007;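 active = at 10 µM, mean starting fluorescence two-fold or more over control wells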;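 also: signal is the first read of a kinetic run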
Hsp90 block = tumor Hsp90 inhibitors, primary screen, cell lysate, fluorescence polarization, NCI-N417 lysate; inhibition, % at 30 µM; 0.35% of 64,000 active; AID 429, 2006; Cy3B-geldanamycin FP displacement; Heat shock protein HSP 90-alpha (Homo sapiens), P07900;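 active = inhibition above 50%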;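 also: 0% = tracer plus lysate wells and 100% = tracer alone without lysate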
Cdc25B inh = inhibitors of Cdc25B phosphatase catalytic domain, primary screen, biochemical, OMFP fluorescence. AID 368, 2006. inhibition, %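 (compounds tested at 10 µM final in the well)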. 0.1% of 65,000 active. recombinant Cdc25B, OMFP fluorescence Ex485/Em525; in the data active = inhibition above about 50%
NADH coupling = inhibitors of PK/LDH coupling enzymes, profiling panel, artefact control, biochemical, MLSMR library; coupled PK/LDH NADH assays, four targets; IC50, µM (highest dose often 10 µM), inactives show at the top dose inhibition; 0.02% of 65,000 active; AID 774, 2007;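 active = single-dose screening hits from any of four coupled enzyme assays that gave an IC50 when retested across doses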;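 also: the DPM-DC format reads NADH fluorescence rather than 340 nm absorbance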
DUSP1 inh = MKP-1 phosphatase inhibitors, primary screen, biochemical, in vitro. inhibition, %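 (compounds tested at a single concentration somewhere between 10 and 100 µM)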. 0.15% of 65,000 active. Dual specificity protein phosphatase 1 (Homo sapiens), P28562. recombinant MKP-1, OMFP hydrolysis fluorescence;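 active = inhibition above about 50%, limit read from the data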;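 also: 0% = DMSO max control wells and 100% = wells with enzyme stopped by NaOH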
Target sequence (P28562 whole entry, looked up): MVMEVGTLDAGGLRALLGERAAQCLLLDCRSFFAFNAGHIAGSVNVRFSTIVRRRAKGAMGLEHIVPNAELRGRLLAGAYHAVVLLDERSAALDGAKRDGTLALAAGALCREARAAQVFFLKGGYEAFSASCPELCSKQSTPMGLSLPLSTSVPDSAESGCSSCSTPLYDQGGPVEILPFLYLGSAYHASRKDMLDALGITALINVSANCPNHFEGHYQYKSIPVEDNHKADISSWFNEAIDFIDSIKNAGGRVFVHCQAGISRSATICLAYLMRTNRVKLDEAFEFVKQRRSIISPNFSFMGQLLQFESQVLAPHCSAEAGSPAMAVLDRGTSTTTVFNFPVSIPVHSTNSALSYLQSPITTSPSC
A340 absorber = compound light absorbance at 340 nm, profiling panel, artefact control, biochemical, MLSMR library, data from PS, PMK, MK assays; compound absorbance at 340 nm, fold over control; fold change at 10 µM; 65,000 tested, under 10 active;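 active = at 10 µM dose, initial 340 nm absorbance at least 2 fold that of control wells; inactive = change under 2 fold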;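 also: initial absorbance extrapolated from kinetic A340 decline of NADH oxidation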
Numbers without * were called inactive; u = inconclusive; x = no result given.

SMILES	Fluor 339 460	Hsp90 block	Cdc25B inh	NADH coupling	DUSP1 inh	A340 absorber
COc1ccc(Cl)cc1NC(=O)c1ccoc1C	1.1	-3	1	1%	4	1.1
COc1ccccc1-c1cc(C(F)(F)F)nc(S(=O)(=O)CCCC(=O)N2CCCCC2C)n1 (configuration not stated)	3.4*	1	-10	9%	16	1
CCOc1ccc2[nH]c(=O)c(CN(Cc3ccco3)C(=O)c3cccc(F)c3)cc2c1	2.9*	-1	-8	15%	5	1
Cc1ccc2cc3c(nc2c1)N(Cc1ccco1)CC3	3.8*	-18	-16	3%	6	1.1
CCOc1ccccc1N(C(=O)CNC(=O)c1ccco1)C(C(=O)NC(C)(C)C)c1ccncc1 (configuration not stated)	1	-4	12	3%	2	1
COCCOC(=O)c1cc(C(=O)c2cc(F)ccc2O)coc1=N	2.4*	-1	-16	8%	1	1
COC(=O)C1=CN(CC2CCCO2)C=C(C(=O)OC)C1c1ccsc1 (configuration not stated)	2.1*	3	-4	9%	-2	1.1
CN(C(=O)COc1cc(=O)n(C)c2ccccc12)c1ccc(Br)cc1	1	-1	-8	2%	4	0.97
Cc1cc(C)n2cc(CSc3nnnn3-c3ccccc3C)nc2n1	2.1*	2	5	7%	13	1
CCOC(=O)c1c(-c2ccccc2)c(C(C)=O)c(=O)n(C)c1C	1.1	-5	-10	4%	4	1.1
CCOC(=O)c1c(NC(=O)CSc2nnnn2CC)sc(C)c1C	1.1	-1	-6	1%	-20	1.1
COC(=O)C(C)Sc1nc(-c2ccc(OC)cc2)nc2c1c(=O)n(C)c(=O)n2C (configuration not stated)	3.6*	1	-5	13%	37	1.1
O=C(O)CCc1nc2ccccc2n(CCc2ccccc2)c1=O	2.3*	-12	24	2%	1	1.1
OC[C@H]1O[C@@H](n2cnc3c(Nc4ccccc4)ncnc32)C(O)[C@H]1O (some centres not stated)	x	2	x	x	x	x
COCCn1c(=O)c2c3c(sc2n(CC(N)=O)c1=O)CCCC3	1.1	-6	-21	3%	7	1
O=C(NCCn1ccc2ccccc21)c1ccc(S(=O)(=O)N2CCOCC2)cc1	1.1	-4	-2	6%	5	1
CCSc1nc(N)c(C#N)c(-c2ccccc2Cl)c1C#N	1.2	-2	-19	3%	-17	1
Cc1ccccc1Nc1nc(N)nc(CN2C(=O)NC3(CCCCC3C)C2=O)n1 (configuration not stated)	1.1	0	0	2%	11	1
CCOc1ccc(-c2nnc(-c3ccncc3)o2)cc1	2*	-4	2	20%	-6	1
COc1ccc2[nH]c(=O)c(C(c3nnnn3C3CCCCC3)N3CCN(C)CC3)cc2c1 (configuration not stated)	4.5*	-1	-9	9%	-1	1.1
Cc1ccc2c(COC(=O)c3cnc(C)cn3)cc(=O)oc2c1	1.1	-1	-2	3%	-2	1.1
COc1ccc2[nH]c(=O)c(CN(C(=O)C3CCCO3)c3cccc(C)c3)cc2c1 (configuration not stated)	2.4*	-5	-5	10%	-14	1.1
CN(C(=O)c1cccnc1)c1nnc(-c2cnccn2)s1	1.1	2	7	4%	7	1.1
COc1cc(S(=O)(=O)N2CCCC3(CCCCC3)C2)ccc1-n1cnnn1	2.8*	-1	4	3%	21	1
CCCc1cc(NCCN2CCOCC2)n2c(nc3ccccc32)c1C#N	2.3*	2	0	11%	-23	1
SMILES	Fluor 339 460	Hsp90 block	Cdc25B inh	NADH coupling	DUSP1 inh	A340 absorber
COC(=O)C1CCN(C(=O)C2CCCCC2)CC1	1.1	-2	-23	3%	-2	1
Cc1cc(NC(=O)CSC2=NCCS2)no1	1.1	-2	2	9%	5	1
Cc1cnn(C(=O)c2oc3ccccc3c2C)c1	1.1	-2	-17	5%	3	1.1
CCOc1ccc2cc(C#N)c(SCC(=O)N3CCOCC3)nc2c1	2.7*	2	-1	3%	-11	1
CCCCC(=O)Nc1cc2nn(-c3ccc(OC)cc3)nc2cc1C	3.6*	-13	2	13%	-2	1.1
COc1ccc2nc(Nc3nc(C)c(C(C)=O)s3)sc2c1	2*	1	23	7%	40	1
Cn1c(NC(=O)C2CCCO2)cc(=O)n(C)c1=O (configuration not stated)	1.1	-4	-8	6%	-7	1
O=C(O)c1cccc(N2CCCC2)c1	5*	-3	-1	12%	2	1
CCc1ccc(N2CC(C(=O)Nc3nccs3)CC2=O)cc1 (configuration not stated)	1.1	-2	-25	4%	11	0.99
CC1(C)Oc2ccc3ccc(=O)oc3c2-c2cnoc21	2.2*	-2	-8	8%	0	1.1
COc1cc2cc(C(=O)Nc3ccccc3)c(N)nc2cc1OC	2.3*	x	-11	5%	10	1.1
COc1ccccc1NS(=O)(=O)c1cc(C(=O)NCCN2CCOCC2)ccc1Cl	1.1	0	-24	5%	24	1
O=C(O)CCN1C(=O)c2ccc(NC(=O)c3cccs3)cc2C1=O	3.6*	1	-7	10%	-3	1.1
COc1ccc(Nc2oc(-c3cccs3)nc2C#N)cc1	1.9	3	19	9%	-32	1.1
COc1cc(CNc2ccc3[nH]c(=O)[nH]c3c2)cc(Cl)c1OCC(=O)NC(C)(C)C	3*	36	9	11%	u	1.1
COC(=O)c1cc(-c2cccc(OC)c2)on1	1.1	-2	-6	4%	7	0.96
CCN1CCN(c2ccc(-n3c(C)nc4c(cnn4-c4ccccc4Cl)c3=O)cc2)CC1	1.1	-1	2	5%	0	0.98
Cc1ccc(-c2cc(C(=O)NCCCn3ccnc3)c3cc(Br)ccc3n2)o1	2.9*	-29	-5	22%	34	1.1
Cc1ccc(-c2cc(C(=O)NC3=NCCS3)c3cc(Br)ccc3n2)o1	1.1	-14	10	20%	u	1.1
CCOC(=O)c1cnc2cc3c(cn2c1=O)CCCC3	5*	-1	-2	11%	14	1.1
COc1cc2nc(N3CCN(C(=O)OCc4ccccc4)C(C(=O)NC(C)(C)C)C3)nc(N)c2cc1OC (configuration not stated)	x	-1	x	x	x	x
CC(=O)C1=C(O)C(=O)N(c2cccc(C(=O)O)c2)C1c1ccc(F)cc1 (configuration not stated)	1.1	-2	18	10%	-28	1.1

Assay outcomes as filed in PubChem BioAssay.
